The values that follow come from PubChem BioAssay (NCI).

The structures appear in SMILES notation. Where “and” joins values, the source holds several entries; their conditions need not be identical. Equal entries are not always repeated. This is part of a sample that, as a whole, favours compounds with a hit. Of some 79,000 tested, about 15% had one in any assay. A number with no mark means an inactive call. Calls of active or inactive are those of the source. Cut-off read from the data, not from the text of the source: active = growth inhibition above about 70%; inactive = the rest.

Assay [1] can be described thus: NCI Yeast Anticancer Drug Screen. Data for the rad50 strain (AID 155).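 Note: 0% = growth of vehicle-only cultures of the same strain.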 The settings on record: S. cerevisiae rad50 strain growth inhibition, stronger effect = higher value. In outline:
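Vehicle-treated cultures provide the reference for the growth inhibition reported for compound-exposed, repair-deficient yeast.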

Assay [2] is described as follows: NCI Yeast Anticancer Drug Screen. Data for the mec2-1 strain (AID 157). The settings on record: S. cerevisiae mec2-1 strain, stronger effect = higher value. Summed up: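 Using mec2-1 yeast: add compound, measure growth, express inhibition versus vehicle-treated cultures.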
Assay [3] is described as follows: NCI Yeast Anticancer Drug Screen. Data for the sgs1 mgt1 strain (AID 161).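 Note: 0% = growth of cultures given vehicle only.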 Conditions: S. cerevisiae sgs1 mgt1 strain, stronger effect = higher value. In outline:
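Percent growth inhibition was derived by comparing compound-exposed mutant yeast with vehicle-exposed cultures. The strain carries alterations in DNA damage repair.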

Assay [4] can be described thus: NCI Yeast Anticancer Drug Screen. Data for the cln2 rad14 strain (AID 165).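 Note: 0% = growth equal to vehicle treated cultures.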 Conditions: S. cerevisiae cln2 rad14 strain, stronger effect = higher value. In outline:
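Yeast strain cln2 rad14, bearing defects in cell cycle control and DNA repair, serves as the test system; values reflect growth inhibition compared with vehicle.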

Assay [5] is described as follows: NCI Yeast Anticancer Drug Screen. Data for the bub3 strain (AID 167). The settings on record: S. cerevisiae bub3 mutant strain, stronger effect = higher value. In outline:
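Mutant yeast screening strain plus compound; vehicle-treated cultures serve as the 0% inhibition reference.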

The nature of assay [6]: NCI Yeast Anticancer Drug Screen. Data for the wt2 strain (AID 169). The settings on record: S. cerevisiae wt2 strain growth inhibition, stronger effect = higher value. In outline:
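Treated yeast vs. vehicle-treated yeast: growth inhibition determined.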

A short description of assay [7]: NCI Yeast Anticancer Drug Screen. Data for the mlh1 rad18 strain (AID 175). Conditions: S. cerevisiae mlh1 rad18 strain growth inhibition, stronger effect = higher value. In outline: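 Steps: expose repair-defective yeast to compound; measure growth; express inhibition against vehicle-treated controls.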
[8] abbreviates: at 5.0 µM (retest, dose inferred, filed as 0.5).
Setting [9] is: at 50.0 µM (retest, dose inferred, filed as 5.0).

Take `Cc1ccc(OC(=O)c2ccc(N)cc2O)cc1`: the growth inhibition was 48% in assay [1] (setting [8]); 86% (active) in assay [1] (setting [9]); 45.1% in assay [1] (at 50.0 µM); 83% (active) in assay [2] (setting [8]); 90% (active) in assay [2] (setting [9]); 68.2% in assay [2] (at 50.0 µM). Besides, the growth inhibition is -3% in assay [3] (setting [8]); 93% (active) in assay [3] (setting [9]); 42.5% in assay [3] (at 50.0 µM); 39% in assay [4] (setting [8]); 97% (active) in assay [4] (setting [9]); 42.2% in assay [4] (at 50.0 µM). For the same compound, the growth inhibition in assay [5] (setting [8]) is 24%; in assay [5] (setting [9]), 90% (active); in assay [5] (at 50.0 µM), 77.7% (active); in assay [6] (at 1.2 µM), 0%; in assay [6] (at 3.7 µM) it was -4%; in assay [6] (at 11.0 µM), 15%. Also, the growth inhibition in assay [6] (at 33.0 µM) is 43%; in assay [6] (at 100.0 µM), 86% (active); in assay [7] (setting [8]) it was 33%; in assay [7] (setting [9]), 97% (active); in assay [7] (at 50.0 µM) it was 53.3%.
As to `Nc1cc2ccccc2cc1Br`, the growth inhibition in assay [1] (setting [8]) was 43%; in assay [1] (setting [9]) it was 73% (active); in assay [1] (at 50.0 µM) it was 81% (active); in assay [2] (setting [8]) it was 30%; in assay [2] (setting [9]), 62%; in assay [2] (at 50.0 µM), 42.9%. The growth inhibition is 14% in assay [3] (setting [8]); 26% in assay [3] (setting [9]); 71.8% (active) in assay [3] (at 50.0 µM); 54% in assay [4] (setting [8]); 44% in assay [4] (setting [9]); 41.6% in assay [4] (at 50.0 µM). For the same compound, the growth inhibition in assay [5] (setting [8]) is 22%; in assay [5] (setting [9]), 52%; in assay [5] (at 50.0 µM), 74.7% (active); in assay [6] (at 1.2 µM), -13%; in assay [6] (at 3.7 µM), -17%; in assay [6] (at 11.0 µM) it was -17%. Besides, the growth inhibition is 12% in assay [6] (at 33.0 µM); 97% (active) in assay [6] (at 100.0 µM); 40% in assay [7] (setting [8]); 82% (active) in assay [7] (setting [9]); 45% in assay [7] (at 50.0 µM).
As to `O=C1CSC(=S)N1c1ccc(F)c(F)c1`, the growth inhibition in assay [1] (setting [8]) was 4%; in assay [1] (setting [9]), 90% (active); in assay [1] (at 50.0 µM), 97.5% (active); in assay [2] (setting [8]), -12%; in assay [2] (setting [9]), 95% (active); in assay [2] (at 50.0 µM), 97.2% (active). Also, the growth inhibition in assay [3] (setting [8]) is 4%; in assay [3] (setting [9]), 94% (active); in assay [3] (at 50.0 µM) it was 97% (active); in assay [4] (setting [8]) it was -3%; in assay [4] (setting [9]), 43%; in assay [4] (at 50.0 µM), 86.2% (active). Also, the results for the growth inhibition in assay [5] (setting [8]), in assay [5] (setting [9]) and in assay [5] (at 50.0 µM) were 0%, 92% (active) and 96.3% (active), respectively.
For the compound `Cc1n(CC(C)C)c2c([n+]1C)C(=O)c1ccccc1C2=O`, the growth inhibition is 34% in assay [1] (setting [8]); 98% (active) in assay [1] (setting [9]); 85% (active) in assay [1] (at 50.0 µM); 44% in assay [2] (setting [8]); 99% (active) in assay [2] (setting [9]); 90.4% (active) in assay [2] (at 50.0 µM). In addition, the growth inhibition was 44% in assay [3] (setting [8]); 99% (active) in assay [3] (setting [9]); 91% (active) in assay [3] (at 50.0 µM); 21% in assay [4] (setting [8]); 95% (active) in assay [4] (setting [9]); 89% (active) in assay [4] (at 50.0 µM). Also, the growth inhibition in assay [5] (setting [8]) is 60%; in assay [5] (setting [9]), 99% (active); in assay [5] (at 50.0 µM) it was 89.5% (active); in assay [7] (setting [8]) it was 68%; in assay [7] (setting [9]) it was 98% (active).
Consider `CC(C)CCCC(C)C1CCC2C3CC=C4CC([n+]5cccc6ccccc65)CCC4(C)C3CCC12C` (stereo not given), for which the growth inhibition is 78% (active) in assay [1] (setting [8]); 90% (active) in assay [1] (setting [9]); 93.3% (active) in assay [1] (at 50.0 µM); 11% in assay [2] (setting [8]); 92% (active) in assay [2] (setting [9]); 95.4% (active) in assay [2] (at 50.0 µM). In addition, the growth inhibition in assay [3] (setting [8]) was 60%; in assay [3] (setting [9]) it was 50%; in assay [3] (at 50.0 µM), 94.8% (active); in assay [4] (setting [8]), 39%; in assay [4] (setting [9]), 91% (active); in assay [4] (at 50.0 µM) it was 68%. Further, the growth inhibition in assay [5] (setting [8]) was 74% (active); in assay [5] (setting [9]), 89% (active); in assay [5] (at 50.0 µM) it was 92.2% (active); in assay [7] (setting [8]), 74% (active); in assay [7] (setting [9]), 89% (active); in assay [7] (at 50.0 µM) it was 95.2% (active).
In the case of `Nc1ncnc(N)c1N=O`, the growth inhibition was -19% in assay [1] (setting [8]); 1% in assay [1] (setting [9]); 39% and 21.6% in assay [1] (at 50.0 µM); -13% in assay [2] (setting [8]); -3% in assay [2] (setting [9]); 32.5% and 4.05% in assay [2] (at 50.0 µM). For the same compound, the growth inhibition in assay [3] (setting [8]) was 5%; in assay [3] (setting [9]), 3%; in assay [3] (at 50.0 µM) it was 67.5% and 35.1%; in assay [4] (setting [8]), 11%; in assay [4] (setting [9]), 28%; in assay [4] (at 50.0 µM), 39.3% and 31.2%. Also, the growth inhibition in assay [5] (setting [8]) is -2%; in assay [5] (setting [9]) it was 54%; in assay [5] (at 50.0 µM), 62.6% and 53.2%; in assay [7] (setting [8]), -3%; in assay [7] (setting [9]) it was 15%; in assay [7] (at 50.0 µM), 34.5% and 26.6%.
As to `CC(=O)Oc1cccc2cccnc12`, the growth inhibition was 99% (active) in assay [1] (setting [8]); 99% (active) in assay [1] (setting [9]); 99.2% (active) in assay [1] (at 50.0 µM); 91% (active) in assay [2] (setting [8]); 100% (active) in assay [2] (setting [9]); 99.3% (active) in assay [2] (at 50.0 µM). In addition, the growth inhibition in assay [3] (setting [8]) is 98% (active); in assay [3] (setting [9]), 100% (active); in assay [3] (at 50.0 µM) it was 89.2% (active); in assay [4] (setting [8]), 88% (active); in assay [4] (setting [9]), 99% (active); in assay [4] (at 50.0 µM) it was 98.8% (active). Also, the growth inhibition in assay [5] (setting [8]) was 98% (active); in assay [5] (setting [9]), 100% (active); in assay [5] (at 50.0 µM), 99.2% (active); in assay [7] (setting [8]), 96% (active); in assay [7] (setting [9]), 99% (active); in assay [7] (at 50.0 µM) it was 98.1% (active).
For the compound `Cc1ccc(S(=O)(=O)C23C(N=NC2(C)C)C3(C)C)cc1` (stereo not given), the growth inhibition is 10% in assay [1] (setting [8]); 3% in assay [1] (setting [9]); -4.7% in assay [1] (at 50.0 µM); 4% in assay [2] (setting [8]); -3% in assay [2] (setting [9]); -10.6% in assay [2] (at 50.0 µM). The growth inhibition in assay [3] (setting [8]) is -16%; in assay [3] (setting [9]), 4%; in assay [3] (at 50.0 µM) it was 1.25%; in assay [4] (setting [8]), 8%; in assay [4] (setting [9]), 15%; in assay [4] (at 50.0 µM), -39.9%. The growth inhibition in assay [5] (setting [8]) is 15%; in assay [5] (setting [9]) it was -2%; in assay [5] (at 50.0 µM) it was -45.8%; in assay [7] (setting [8]) it was -1%; in assay [7] (setting [9]), -16%; in assay [7] (at 50.0 µM) it was 8.4%.
